The results in this text go back to the supplement of paper PMC8728848.

The sample as a whole holds a higher share of the strongest signals than the screen did.

Holding throughout (test): glycan array binding signal (z-score within array); higher = stronger binding
Holding throughout (details): glycan notation: IUPAC condensed, linker removed

One assay deals with GlcNAc(b1-3)Gal(b1-4)Glc. Put shortly: (§1)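 The binding signal is a Z-score computed within each array. Data were drawn from 3228 arrays in the Consortium for Functional Glycomics database, restricted to those with a known protein sequence. Scores were averaged over arrays of the same protein sequence at different concentrations or buffers, and over linkers, and negative values can be taken as non-binding.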

Assay [1] has as its target GlcNAc(b1-3)Gal(b1-4)GlcNAc(b1-3)Gal(b1-4)GlcNAc(b1-3)Gal(b1-4)GlcNAc(b1-3)Gal(b1-4)GlcNAc(b1-2)Man(a1-3)[GlcNAc(b1-3)Gal(b1-4)GlcNAc(b1-3)Gal(b1-4)GlcNAc(b1-3)Gal(b1-4)GlcNAc(b1-3)Gal(b1-4)GlcNAc(b1-2)Man(a1-6)]Man(b1-4)GlcNAc(b1-4)[Fuc(a1-6)]GlcNAc. Put shortly: as §1
For assay [2], the target named is GlcNAc(b1-3)Gal(b1-4)GlcNAc(b1-3)GalNAc. Put shortly: as §1
Assay [3] has as its target GlcNAc(b1-3)Gal(b1-4)GlcNAc(b1-6)[GlcNAc(b1-3)]Gal(b1-4)GlcNAc. Put shortly: as §1
In assay [4] the target is GlcNAc(b1-3)[GlcNAc(b1-4)][GlcNAc(b1-6)]GlcNAc. Put shortly:
as §1

The target in assay [5] is GlcNAc(b1-4)GlcNAc(b1-4)GlcNAc(b1-4)GlcNAc(b1-4)GlcNAc. Put shortly: as §1
The target of a further assay is Kdn(a2-6)Gal(b1-4)GlcNAc. Put shortly:
as §1

Assay [6] deals with Man(a1-2)Man(a1-6)[Man(a1-3)]Man(a1-6)[Man(a1-2)Man(a1-2)Man(a1-3)]Man. Put shortly: as §1
Assay [7] concerns the target Neu5Ac(a2-3)Gal(b1-4)GlcNAc(b1-2)[Neu5Ac(a2-3)Gal(b1-4)GlcNAc(b1-4)]Man(a1-3)[GlcNAc(b1-4)][Neu5Ac(a2-3)Gal(b1-4)GlcNAc(b1-2)[Neu5Ac(a2-3)Gal(b1-4)GlcNAc(b1-6)]Man(a1-6)]Man(b1-4)GlcNAc(b1-4)GlcNAc. Put shortly:
as §1

For assay [8], the target named is Neu5Ac(a2-3)Gal(b1-4)[Fuc(a1-3)]GlcNAc(b1-3)Gal(b1-4)[Fuc(a1-3)]GlcNAc(b1-3)Gal(b1-4)[Fuc(a1-3)]GlcNAc. Put shortly: as §1
The target of a further assay is Neu5Ac(a2-3)GalNAc. Put shortly: as §1
In assay [9] the target is Neu5Ac(a2-6)Gal(b1-4)GlcNAc(b1-2)Man(a1-3)[Gal(b1-4)GlcNAc(b1-2)Man(a1-6)]Man(b1-4)GlcNAc(b1-4)GlcNAc. Put shortly: as §1
In assay [10] the target is Neu5Ac(a2-6)Gal(b1-4)GlcNAc(b1-2)Man(a1-6)Man(b1-4)GlcNAc(b1-4)GlcNAc. Put shortly:
as §1

The target in assay [11] is Neu5Ac(a2-6)Gal(b1-4)GlcNAc(b1-3)Gal(b1-4)GlcNAc(b1-6)[Gal(b1-3)]GalNAc. Put shortly: as §1
Assay [12] concerns the target Neu5Ac(a2-6)Gal(b1-4)GlcNAc(b1-6)[Gal(b1-3)GlcNAc(b1-3)]Gal(b1-4)Glc. Put shortly: as §1
Assay [13] concerns the target Neu5Ac(a2-6)Gal(b1-4)GlcNAc6S. Put shortly: as §1
Assay [14] has as its target Neu5Gc(a2-3)Gal(b1-3)[Fuc(a1-4)]GlcNAc. Put shortly:
as §1

B1: pTFF2 (Sus scrofa), P01359 (protein)
chain: KPAACRCSRQDPKNRVNCGFPGITSDQCFTSGCCFDSQVPGVPWCFKPLPAQESEECVMEVSARKNCGYPGISPEDCAARNCCFSDTIPEVPWCFFPMSVEACHY
With B1, the “glycan array binding signal (z-score)” value is -0.368 with GlcNAc(b1-3)Gal(b1-4)Glc; 4.15 in assay [1]; 3.21 in [2]; -0.954 in assay [3]; 0.277 in assay [4]; -0.168 in [5]. In addition, the “glycan array binding signal (z-score)” value with Kdn(a2-6)Gal(b1-4)GlcNAc was 0.54; in assay [6], 0.712; in assay [7], 6.13; in [8] it was -0.094; with Neu5Ac(a2-3)GalNAc, 1.05; in assay [9], 0.708. Moreover, the “glycan array binding signal (z-score)” value in assay [10] was 2.29; in assay [11], -0.859; in assay [12] it was -0.007; in assay [13] it was -1.45; in assay [14], 0.024.
